The sample as a whole holds a higher share of hits than the screen did.
KDM5B inhibitor: blocks human KDM5B histone demethylase activity | 220,000 compounds, 2.6% hits | KDM5B demethylase, FDH-coupled NADH fluorescence (FDH is formaldehyde dehydrogenase) | Potency, µM (doses to about 57.7 µM), most hits filed as inhibitors; active means well fitted inhibition curve with a large enough effect; further: 0% is about no effect; nearly all actives have a fitted effect of over 70% in size
Target sequence (Q9UGL1 whole entry, looked up): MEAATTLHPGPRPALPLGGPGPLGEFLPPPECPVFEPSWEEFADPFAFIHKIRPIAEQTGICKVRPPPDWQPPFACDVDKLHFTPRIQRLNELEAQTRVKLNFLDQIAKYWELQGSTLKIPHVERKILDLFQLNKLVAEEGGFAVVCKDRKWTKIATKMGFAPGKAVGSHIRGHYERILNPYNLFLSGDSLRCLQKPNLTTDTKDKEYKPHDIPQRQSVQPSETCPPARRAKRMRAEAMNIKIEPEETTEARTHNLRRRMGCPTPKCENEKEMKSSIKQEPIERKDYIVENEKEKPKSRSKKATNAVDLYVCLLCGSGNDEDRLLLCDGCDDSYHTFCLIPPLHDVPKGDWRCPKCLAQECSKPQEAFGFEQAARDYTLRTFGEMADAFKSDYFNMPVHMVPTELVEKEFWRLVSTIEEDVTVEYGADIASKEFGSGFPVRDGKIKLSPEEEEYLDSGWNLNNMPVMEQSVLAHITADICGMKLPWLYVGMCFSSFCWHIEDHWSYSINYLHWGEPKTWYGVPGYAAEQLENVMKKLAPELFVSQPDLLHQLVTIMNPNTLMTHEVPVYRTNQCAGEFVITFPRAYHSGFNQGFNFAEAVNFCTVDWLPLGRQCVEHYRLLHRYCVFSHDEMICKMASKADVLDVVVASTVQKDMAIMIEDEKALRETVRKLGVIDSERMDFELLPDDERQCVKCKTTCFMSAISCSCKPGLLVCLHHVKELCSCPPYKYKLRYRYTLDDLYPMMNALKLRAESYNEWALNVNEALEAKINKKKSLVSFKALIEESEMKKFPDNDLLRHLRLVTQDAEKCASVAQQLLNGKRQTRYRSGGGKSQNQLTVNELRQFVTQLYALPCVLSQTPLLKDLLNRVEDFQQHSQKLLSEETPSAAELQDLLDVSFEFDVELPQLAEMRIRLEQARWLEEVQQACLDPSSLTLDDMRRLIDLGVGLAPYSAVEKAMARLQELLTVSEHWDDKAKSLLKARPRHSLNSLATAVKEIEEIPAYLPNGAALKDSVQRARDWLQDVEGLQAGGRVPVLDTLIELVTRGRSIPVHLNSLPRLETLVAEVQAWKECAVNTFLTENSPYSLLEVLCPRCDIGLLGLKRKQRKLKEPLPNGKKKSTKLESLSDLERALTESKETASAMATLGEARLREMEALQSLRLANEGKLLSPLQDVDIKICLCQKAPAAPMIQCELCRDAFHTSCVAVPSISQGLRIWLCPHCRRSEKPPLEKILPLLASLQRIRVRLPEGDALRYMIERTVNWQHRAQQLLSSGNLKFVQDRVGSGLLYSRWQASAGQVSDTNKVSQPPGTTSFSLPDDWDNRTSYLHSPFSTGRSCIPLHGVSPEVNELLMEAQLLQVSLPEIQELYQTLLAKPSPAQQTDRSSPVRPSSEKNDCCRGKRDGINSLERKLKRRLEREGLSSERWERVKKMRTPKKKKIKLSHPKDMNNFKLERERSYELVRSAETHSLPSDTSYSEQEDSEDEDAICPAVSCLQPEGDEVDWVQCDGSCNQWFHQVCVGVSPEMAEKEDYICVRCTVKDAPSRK
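Inhibition is measured as reduced NADH fluorescence generation from FDH coupling to formaldehyde release. Truncated KDM5BΔAP at 200 nM final acts on H3K4me3 peptide (12.5 µM in substrate mix) in pH 7.5 HEPES buffer with Tween-20, 30 min, room temperature.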
Starred values were filed as active, the others as inactive; i = inactive. Potency means the concentration at half of the fitted maximal effect.

SMILES	KDM5B inhibitor
O=C(NC1CCc2ccccc21)c1ccccn1 (centres undefined)	i
O=C(O)C1(c2ccccc2)CCN(S(=O)(=O)c2ccccc2)CC1	i
CCCc1cc(C(=O)N2CCC(=O)N(CC3CC3)C(C(C)C)C2)n[nH]1 (centres undefined)	i
Cc1cccc(C(=O)N2CCC3(CCCCO3)CC2)c1	i
c1cc(N2CCCCC2)ccc1-c1n[nH]c(C2CCOC2)n1 (centres undefined)	22.4µM*
CN(C)CCNC(=O)c1ccc2c(c1)C1(CCCN(CC3CC3)C1)CN2C (centres undefined)	35.5µM*
CC(C)=CCC1(CO)CCCN(Cc2cc(=O)n3cc(C)sc3n2)C1 (centres undefined)	28.2µM*
CCC(C(=O)NCc1cc(C)ccc1OC)c1ccccc1 (centres undefined)	i
c1ccc(OCc2noc(-c3ccc(NC4CCSC4)nc3)n2)cc1 (centres undefined)	28.2µM*
CC(=O)Nc1cc(F)ccc1-c1csc(NC(=O)CCc2ccccc2)n1	i
Cc1ccc(C)c(-n2nc(-c3c(C)nc4scc(CC(=O)NCc5ccco5)n4c3=O)cc2C)c1	20µM*
COc1ccc(C(=O)C(C)OC(=O)c2ccc3ccccc3n2)cc1 (centres undefined)	i
CS(=O)(=O)NCCC(=O)O	i
Cc1noc2c(NC3CCOCC3)cc(-c3ccsc3)nc12	i
Cc1noc(C)c1-c1cc2c(cc(C)n2CCN(C)C)c(-c2cccc(O)c2)n1	i
Cc1oc(-c2ccccc2Cl)nc1CSc1nc2ccncc2[nH]1	i
CCc1[nH]c2c(CNC(=O)C(C)O)cc(C)cc2c1C (centres undefined)	31.6µM*
CN(C)CCNC(=O)c1nc2nc(-c3ccccc3)c(-c3ccc(Cl)cc3)cc2n1C	28.2µM*
CCCCCCCCNC(=O)c1cccs1	i
CN(Cc1ccccc1Cl)C(=O)c1ccccc1O	i
Cc1cc2nc(CO[C@H]3CN(C4CCN(C)CC4)C[C@H]3F)[nH]c2cc1C	i
COc1ccc(CC(=O)OCC(=O)Nc2ccccc2OC(F)F)cc1	i
COc1ccccc1CCNC(=O)C1CC(=O)N(c2n[nH]c3cccc(F)c23)C1 (centres undefined)	22.4µM*
CN1C(=O)c2cccn2CC1CNC(=O)c1ccoc1 (centres undefined)	i
O=C(CCc1ncc(-c2ccc(F)cc2F)o1)NCc1ccco1	i
SMILES	KDM5B inhibitor
O=C(NCc1cccc(Cl)c1)c1ccc2nc(N3CCCCC3)sc2c1	i
CCN1C(SCC(=O)N2CCCC2)=NS(=O)(=O)c2ccccc21	i
COc1ccc(OC)c(CN2CCCCCC2c2cccs2)c1 (centres undefined)	i
CN(C)c1c(F)cc(C(=O)NCc2ccccc2)cc1F	i
CCN1CCN(CCOc2ccc3c(=O)c(-c4ccc(OC)cc4)coc3c2C)CC1	i
Brc1ccc(-c2ccnc3ncnn23)s1	i
CS(=O)(=O)N1CCC(N2C(=O)C(OCC3CC3)C23CCCCC3)CC1 (centres undefined)	i
OCc1c[nH]c2c1ccc1ccccc12	i
CCC(CC)C(=O)NC[C@H]1O[C@@H](CC(=O)NCc2ccc(F)cc2)[C@H](O)[C@@H]1O	i
Cc1ccc(S(C)(=O)=O)cc1C(=O)NC(C)C1CC1 (centres undefined)	i
COc1cccc(F)c1-c1ccc2c(n1)c(=O)ncn2Cc1ccccc1	i
CCOc1cc(/C=C2/NC(=O)NC2=O)cc(I)c1OCc1ccc(F)cc1	i
CC1(C)CC(=O)C2=C(C1)NC(=O)CC2c1ccc(C(C)(C)C)cc1 (centres undefined)	i
COc1cccc(CN2CCC3(CC2)C(OC)CN3c2cccc(F)c2)n1 (centres undefined)	i
COc1ccc(CN2CC[C@H](c3nc4ccc(OC)cc4[nH]3)C2)cc1	i
COc1ccc(-c2cnc3n[nH]c(-c4ccc(OC)c(F)c4)c3n2)cn1	i
CN(C)CCCOCC1(C)COc2ccc(C(=O)N3CCOCC3)cc2N1 (centres undefined)	i
Cc1nc(Nc2nc3ccccc3o2)ncc1C(=O)Nc1ccccc1C(F)(F)F	i
COc1ccc(S(=O)(=O)N2CCc3nc4cc[nH]n4c(=O)c3C2)cc1Cl	25.1µM*
Cn1ccnc1-c1cn(CC2(c3ccccc3F)CCCC2)nn1	i
CCOc1c(CN(C)C(=O)C(c2ccc(F)cc2)N(C)C)cccc1OC (centres undefined)	i
O=C(CCC[C@H]1NC[C@@H]2C[C@H]1CN(Cc1ccccc1)C2)NCCN1CCCCC1	i
Cc1ccc(SCCC(=O)N2CCN(S(=O)(=O)c3ccc(Cl)s3)CC2)cc1	i
O=C(N[C@H]1C[C@H]2C(=O)Nc3ccc(-c4ccsc4)cc3C(=O)N2C1)c1ccccc1	i
CN(CC(=O)Nc1nccs1)S(=O)(=O)c1ccc(Cl)cc1	i
SMILES	KDM5B inhibitor
CCOc1ccc(/C=N/N=C/c2ccc(OCC)cc2)cc1	i
O=C(c1ccccc1Cl)N1CCC(c2nn(-c3ccc(Cl)cc3)c(=O)[nH]2)CC1	i
O=C(CC(c1ccccc1)c1ccccc1Cl)NCc1cc2n(n1)CCNC2 (centres undefined)	i
CCS(=O)(=O)Nc1ccc(C(=O)N[C@H]2C[C@@H](C(=O)OC)N(C)C2)cc1	i
COCCNc1ncc(-c2ccc(F)cc2)c2c1OCC2	31.6µM*
COC(=O)c1sccc1S(=O)(=O)N(CC(=O)Nc1cccc(C)c1C)c1ccc(Cl)cc1	i
O=C1CC2(CCN(c3cncc(C(=O)N4CCCCC4)n3)C2)C(=O)N1 (centres undefined)	28.2µM*
Cc1ncc(CO)c(CN2CCCC3(Cc4ccccc4CNC3=O)C2)c1O (centres undefined)	79.4µM*
O=C(CC1CNCCO1)N1CCc2nc(-c3ccc(Cl)cc3)[nH]c2C1 (centres undefined)	25.1µM*
O=C(CCc1c[nH]c2ccccc12)NC1CCc2nn(CC3CC3)c(=O)n2CC1 (centres undefined)	i
Cn1nc(C(=O)NCc2nnc3n2CCCCC3)c2ccccc2c1=O	i
CN(C)S(=O)(=O)c1ccc2oc(SCCOc3ccccc3F)nc2c1	i
N#CC1CCN(C(=O)c2nc(-c3cc(Cl)cc(Cl)c3)c3ccccn23)CC1	i
COc1ccc(-c2ccc3ncn(C4CC4)c(=O)c3n2)cc1OC	i
O=C(c1ccc(Cl)cc1)N1CC2(CCCN2CC2CCCCC2)Cc2ccccc21 (centres undefined)	56.2µM*
Cc1ccc(CN2CCC3(CC2)COc2ccccc2CN3)cc1	i
COc1ccc(Cc2nc3nccc(-c4ccsc4)n3n2)cc1	i
Cc1nc(C)c(C(=O)N2CCC(Cc3nc(C4CC4)n[nH]3)CC2)s1	i
CC(=O)C(C(C)=O)=C1SCCCS1	i
Cc1ccc(Cl)cc1NC(=O)CSc1ncc(-c2ccc(F)cc2)o1	i
Cc1ccccc1-c1onc(C)c1C(=O)NCc1cc(F)cc(F)c1	i
Cc1[nH]c2ccccc2c1C1c2ccccc2C(=O)N1CCc1ccccc1 (centres undefined)	i
Cn1c(SCC(=O)N2CCCC2)nc2ccsc2c1=O	i
Cn1c(=O)c2ccnn2c2ccc(C(=O)Nc3ccc(N4CCOCC4)cc3)cc21	i
COCc1noc([C@@H]2CC(F)(F)CN2C(=O)c2coc(C)n2)n1	i
CN1Cc2ccc(NCc3ccccc3)nc2C(C)(C(=O)NC2CCC2)C1 (centres undefined)	i

Screening results (PubChem BioAssay)
